Laboratory results reported in PubChem BioAssay AID1159580 (chemical genetic matrix, 2015).
Several values for one entry are separate records, joined by “and”; a condition that tells them apart may be missing. Identical values can stand only once. About 2,000 (36%) of roughly 5,500 compounds were called active. Roughly 18% stayed inconclusive and do not appear here. No stated cut-off is given here; in the data, active means normalized growth mostly below about 0.91 (no sharp cut-off); inconclusive means no clear call, values can overlap the other calls; inactive means mostly above about 0.92. This is one part of the list.

Experiment: chemical genetic growth profiling, strain panel (AID 1159580);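 further: tested at 20 µM; growth read once vehicle control cultures reached saturation at 30 °C; 1 = growth at the plate median or of vehicle wells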
Details: S. cerevisiae deletion strains, growth OD

Measured: normalized growth

Cc1c(NC(=O)c2cccnc2)c(=O)n(-c2ccccc2)n1C
inactive: locus YAL013W, strain DEP1, stronger effect = lower value 0.996 | locus YAL021C, strain ccr4, stronger effect = lower value 1.02 | locus YAL026C, strain drs2, stronger effect = lower value 0.999 | locus YAL030W, strain snc1, stronger effect = lower value 1 | locus YBL061C, strain skt5, stronger effect = lower value 1 | locus YBR009C, strain hhf1, stronger effect = lower value 0.966 | locus YBR021W, strain FUR4, stronger effect = lower value 1.03 | locus YBR023C, strain chs3, stronger effect = lower value 1.01 | locus YBR171W, strain sec66, stronger effect = lower value 1 | locus YBR229C, strain ROT2, stronger effect = lower value 0.964 | locus YBR231C, strain swc5, stronger effect = lower value 1.01 | locus YBR279W, strain paf1, stronger effect = lower value 0.999 | locus YCL011C, strain gbp2, stronger effect = lower value 1 | locus YCL016C, strain dcc1, stronger effect = lower value 0.999 | locus YCL029C, strain bik1, stronger effect = lower value 0.997 | locus YCL061C, strain MRC1, stronger effect = lower value 1 | locus YCL069W, strain vba3, stronger effect = lower value 0.989 | locus YCR088W, strain abp1, stronger effect = lower value 0.997 | locus YDL005C, strain med2, stronger effect = lower value 1 | locus YDL035C, strain GPR1, stronger effect = lower value 0.992 | locus YDL040C, strain nat1, stronger effect = lower value 0.988 | locus YDL074C, strain BRE1, stronger effect = lower value 0.949 | locus YDL101C, strain DUN1, stronger effect = lower value 0.981 | locus YDL134C, strain PPH21, stronger effect = lower value 1.01 | locus YDL185W, strain tfp1, stronger effect = lower value 0.983 | locus YDL192W, strain arf1, stronger effect = lower value 0.994 | locus YDR001C, strain nth1, stronger effect = lower value 0.992 | locus YDR069C, strain doa4, stronger effect = lower value 1.01 | locus YDR101C, strain arx1, stronger effect = lower value 0.988 | locus YDR137W, strain rgp1, stronger effect = lower value 0.992 | locus YDR159W, strain sac3, stronger effect = lower value 1 | locus YDR162C, strain NBP2, stronger effect = lower value 1 | locus YDR195W, strain ref2 0.998 | locus YDR297W, strain sur2, stronger effect = lower value 0.999 | locus YDR318W, strain mcm21, stronger effect = lower value 1 | locus YDR334W, strain swr1, stronger effect = lower value 0.999 | locus YDR335W, strain msn5, stronger effect = lower value 0.997 | locus YDR388W, stronger effect = lower value 1 | locus YDR392W, strain spt3, stronger effect = lower value 0.934 | locus YDR502C, strain sam2, stronger effect = lower value 0.994 | locus YEL003W, strain gim4, stronger effect = lower value 1 | locus YEL037C, strain rad23, stronger effect = lower value 0.994 | locus YEL061C, strain CIN8 (second series), stronger effect = lower value 1 | locus YEL061C, strain CIN8, stronger effect = lower value 0.98 | locus YER015W, strain faa2, stronger effect = lower value 1 | locus YER016W, strain bim1, stronger effect = lower value 1 | locus YER110C, stronger effect = lower value 0.997 | locus YER111C, strain swi4, stronger effect = lower value 0.997 | locus YER155C, strain BEM2 (second series), stronger effect = lower value 1.02 | locus YER155C, strain BEM2, stronger effect = lower value 1 | locus YER167W, strain BCK2, stronger effect = lower value 1 | locus YFR010W, strain ubp6, stronger effect = lower value 0.997 | locus YGL078C, strain dbp3, stronger effect = lower value 0.988 | locus YGL086W, strain mad1, stronger effect = lower value 0.985 | locus YGL167C, strain pmr1, stronger effect = lower value 1 | locus YGL173C, strain kem1, stronger effect = lower value 1.01 | locus YGL227W, strain vid30, stronger effect = lower value 0.998 | locus YGL240W, strain doc1, stronger effect = lower value 1.01 | locus YGL248W, strain PDE1, stronger effect = lower value 0.974 | locus YGL253W, strain hxk2, stronger effect = lower value 1 | locus YGR078C, strain PAC10, stronger effect = lower value 0.97 | locus YGR135W, strain pre9, stronger effect = lower value 1.07 | locus YGR252W, strain gcn5, stronger effect = lower value 1.02 | locus YHR013C, strain ard1, stronger effect = lower value 0.96 | locus YHR027C, strain rpn1, stronger effect = lower value 1.01 | locus YHR030C, strain SLT2, stronger effect = lower value 1 and 1.04 | locus YHR079C, strain IRE1 (second series), stronger effect = lower value 0.992 | locus YHR079C, strain IRE1, stronger effect = lower value 1.02 | locus YHR094C, strain hxt1, stronger effect = lower value 0.998 | locus YHR129C, strain ARP1, stronger effect = lower value 1 | locus YHR142W, strain chs7, stronger effect = lower value 1 | locus YHR200W, strain rpn10, stronger effect = lower value 0.992 | locus YIL066C, strain RNR3, stronger effect = lower value 0.974 | locus YIL073C, strain SPO22, stronger effect = lower value 1.04 | locus YIL125W, strain kgd1, stronger effect = lower value 0.987 | locus YIR030C, strain dcg1, stronger effect = lower value 0.999 | locus YJL092W, strain hpr5, stronger effect = lower value 1 | locus YJL095W, strain BCK1 (second series), stronger effect = lower value 1 | locus YJL095W, strain BCK1, stronger effect = lower value 0.964 and 1.04 | locus YJL115W, strain asf1, stronger effect = lower value 1 | locus YJL129C, strain trk1, stronger effect = lower value 1.01 | locus YJL134W, strain LCB3, stronger effect = lower value 0.995 | locus YJL154C, strain vps35, stronger effect = lower value 0.989 | locus YJL164C, strain tpk1, stronger effect = lower value 1.01 | locus YJL166W, strain qcr8, stronger effect = lower value 1.01 | locus YJL168C, strain set2, stronger effect = lower value 0.987 | locus YJL187C, strain SWE1 (second series), stronger effect = lower value 0.95 | locus YJL187C, strain SWE1, stronger effect = lower value 0.999 | locus YJR043C, strain POL32, stronger effect = lower value 0.924
